In the supplement of paper PMC6992640:
± gives the standard deviation of the averaged measurements.

Legend:
Test in all cases: cell viability (% of vehicle); higher = less cytotoxic
Conditions in all cases: 10 µM; 72 h
[1] = tested on: HCI01 (cells of a triple-negative basal-like breast cancer xenograft)
[2] = tested on: HCI03 (cells of an ER-positive luminal breast cancer xenograft)
[3] = tested on: HCI09 (cells of a triple-negative luminal androgen receptor type breast cancer xenograft)
[4] = tested on: HCI11 (cells of an ER-positive luminal breast cancer xenograft)
[5] = tested on: HCI13 (cells of an ER-positive luminal breast cancer xenograft)
[6] = tested on: HCI16 (cells of a triple-negative basal-like breast cancer xenograft)
[7] = tested on: UCD52 (cells of a triple-negative basal-like breast cancer xenograft)
[8] = tested on: WHIM2 (cells of a triple-negative basal-like breast cancer xenograft)
[9] = tested on: WHIM30 (cells of a triple-negative basal-like breast cancer xenograft)
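Further: PDX cells carrying CMV promoter-driven luciferase, viability read as total photon flux per second by IVIS imaging following D-luciferin, vehicle control 0.1% DMSO.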

Row | SMILES | cell viability [1] | cell viability [2] | cell viability [3] | cell viability [4] | cell viability [5] | cell viability [6] | cell viability [7] | cell viability [8] | cell viability [9]
1 | COc1cc(OC)c(C(=O)CCCN2CCCC2)c(OC)c1.Cl [Buflomedil HCl] | 95.4 ± 3.3 | 131 | 95.6 ± 15 | 94.4 | 86.6 ± 2.6 | 122 | 92.5 ± 16 | 117 ± 28 | 134 ± 2.4
2 | OCC(O)C(O)C(O)CO (stereo not given) [Xylitol] | 96.8 ± 14 | 133 | 101 ± 15 | 95.5 | 97 ± 3.2 | 101 | 101 ± 7.7 | 90.3 ± 14 | 83.1 ± 8.9
3 | CN(C)CCC=C1c2ccccc2Sc2ccc(Cl)cc21 [Chlorprothixene] | 85.8 ± 14 | 87.1 | 71.9 ± 13 | 93.9 | 105 ± 2.6 | 83.8 | 54.4 ± 2.5 | 49.9 ± 20 | 124 ± 13
4 | CC(C)Cc1ccc(C(C)C(=O)O)cc1 (stereo not given) [Ibuprofen] | 124 ± 28 | 115 | 110 ± 24 | 104 | 133 ± 7.1 | 90.2 | 88.9 ± 4.3 | 102 ± 13 | 104 ± 4.4
5 | CO/N=C(\C(=O)N[C@@H]1C(=O)N2C(C(=O)O)=C(CSc3nc(=O)c(O)nn3C)CS[C@H]12)c1csc(N)n1 [Ceftriaxone Sodium Trihydrate] | 148 ± 45 | 111 | 98.6 ± 26 | 101 | 77.6 ± 1.9 | 125 | 106 ± 1.4 | 130 ± 13 | 109 ± 2.1
6 | O=C(NCCO[N+](=O)[O-])c1cccnc1 [Nicorandil] | 81.9 ± 59 | 135 | 93.1 ± 9.9 | 89.3 | 151 ± 28 | 113 | 82.6 ± 8.1 | 120 ± 9.5 | 127 ± 5.8
7 | CC(C)CC(N)=O [Isovaleramide] | 103 ± 22 | 132 | 97.6 ± 3.4 | 98.5 | 104 ± 13 | 94.6 | 99.9 ± 2 | 98.5 ± 13 | 96.1 ± 7.9
8 | CN(C)C(=O)NC1CCC(CCN2CCN(c3cccc(Cl)c3Cl)CC2)CC1 (stereo not given) [Cariprazine] | 122 ± 28 | 72.1 | 43.9 ± 2.2 | 67.7 | 53.4 ± 11 | 89.7 | 38.5 ± 6 | 119 ± 8 | 118.6 ± 0.35
9 | CC12C=CC(=O)C=C1CCC1C2C(=O)CC2(C)C1CCC2(O)C(=O)CO (stereo not given) [Prednisone] | 71.1 ± 46 | 93.9 | 118 ± 37 | 98.9 | 165 ± 8.5 | 138 | 103 ± 3.1 | 92.6 ± 38 | 130 ± 13
10 | CCCCCOC(=O)Nc1nc(=O)n(C2OC(C)C(O)C2O)cc1F (stereo not given) [Capecitabine] | 142 ± 26 | 114 | 139 ± 24 | 124 | 165 ± 25 | 120 | 112 ± 4 | 108 ± 6.9 | 162 ± 33
11 | Cl.O=C1Cc2cc(CCN3CCN(c4nsc5ccccc45)CC3)c(Cl)cc2N1 [Ziprasidone HCl] | 45.7 ± 12 | 78.6 | 33.8 ± 21 | 57.8 | 45.9 ± 5.8 | 46.5 | 130 ± 9.5 | 38.1 ± 5.7 | 123 ± 11
12 | CC1(C)SC2C(NC(=O)C(N)c3ccccc3)C(=O)N2C1C(=O)O.O.O.O (stereo not given) [Ampicillin Trihydrate] | 138 ± 26 | 124 | 94.6 ± 8.1 | 110 | 143 ± 7.4 | 120 | 82 ± 7.2 | 103 ± 2.1 | 95.8 ± 2.6
13 | O=C1CCC(N2C(=O)c3ccccc3C2=O)C(=O)N1 (stereo not given) [Thalidomide] | 144 ± 7.8 | 129 | 101 ± 4.3 | 103 | 129 ± 15 | 114 | 102 ± 4.3 | 103 ± 19 | 145 ± 15
14 | CN(C)C(CCOc1cccc2ccccc12)c1ccccc1.Cl (stereo not given) [Dapoxetine HCl] | 87.4 ± 15 | 79.4 | 96.9 ± 11 | 74.2 | 95.1 ± 13 | 70 | 47.9 ± 5.3 | 65.2 ± 12 | 98.4 ± 1.4
15 | CCOC(=O)C(CCc1ccccc1)NC(C)C(=O)N1C(=O)N(C)CC1C(=O)O.Cl (stereo not given) [Imidapril HCl] | 105 ± 8.3 | 113 | 99.8 ± 7.1 | 102 | 126 ± 1.4 | 94.2 | 78 ± 3.8 | 105 ± 3.3 | 104 ± 10
16 | Cl.NC(N)=NC(=O)c1nc(Cl)c(N)nc1N.O.O [Amiloride HCl dihydrate] | 99.2 ± 7.3 | 102 | 121 ± 1.5 | 89.4 | 102 ± 8.4 | 115 | 96.35 ± 0.8 | 86 ± 16 | 114 ± 8.2
17 | NS(=O)(=O)c1cc(C(=O)O)c(NCc2ccco2)cc1Cl [Furosemide] | 108 ± 7.4 | 126 | 98.4 ± 8.6 | 105 | 89.1 ± 17 | 94.5 | 83.56 ± 0.16 | 98.3 ± 1.4 | 78.9 ± 6.2
18 | CS(=O)(=O)c1ccc(C(O)C(CF)NC(=O)C(Cl)Cl)cc1 (stereo not given) [Florfenicol] | 118 ± 25 | 118 | 89.5 ± 2.1 | 101 | 114 ± 8.4 | 116 | 102 ± 2.6 | 87.4 ± 18 | 99.1 ± 6.9

Row | SMILES | cell viability [1] | cell viability [2] | cell viability [3] | cell viability [4] | cell viability [5] | cell viability [6] | cell viability [7] | cell viability [8] | cell viability [9]
19 | CCOc1cc(C(CS(C)(=O)=O)N2C(=O)c3cccc(NC(C)=O)c3C2=O)ccc1OC (stereo not given) | 161 ± 13 | 149 | 112.6 ± 0.15 | 121 | 150 ± 16 | 135 | 117 ± 13 | 118 ± 7.6 | 140 ± 16
20 | Cc1cn(-c2cc(/N=C(\O)c3ccc(C)c(Nc4nccc(-c5cnccn5)n4)c3)cc(C(F)(F)F)c2)cn1 [Radotinib(IY-5511)] | 89.5 ± 3.2 | 142 | 92.6 ± 13 | 92.9 | 80.9 ± 9.7 | 107 | 102 ± 10 | 100 ± 12 | 104 ± 27
21 | CN(CCOc1ccc(CC2SC(=O)NC2=O)cc1)c1ccccn1 (stereo not given) [Rosiglitazone] | 176 ± 35 | 162 | 129 ± 33 | 153 | 189 ± 26 | 142 | 124 ± 10 | 174 ± 17 | 199 ± 3.1
22 | CC12CCC3c4ccc(O)cc4CC(CCCCCCCCCS(=O)CCCC(F)(F)C(F)(F)F)C3C1CCC2O (stereo not given) [Fulvestrant] | 137 ± 7.5 | 89.1 | 65.5 ± 7.2 | 85.6 | 53 ± 6.5 | 95.7 | 78.9 ± 3.8 | 77.5 ± 36 | 129 ± 12
23 | CNC1C(OC2C(OC3C(O)C(O)C(N=C(N)N)C(O)C3N=C(N)N)OC(C)C2(O)C=O)OC(CO)C(O)C1O.CNC1C(OC2C(OC3C(O)C(O)C(N=C(N)N)C(O)C3N=C(N)N)OC(C)C2(O)C=O)OC(CO)C(O)C1O.O=S(=O)(O)O.O=S(=O)(O)O.O=S(=O)(O)O (stereo not given) [Streptomycin sulfate] | 82.6 ± 31 | 97.7 | 84.6 ± 5.9 | 82.9 | 90 ± 1.7 | 103 | 84.1 ± 3.6 | 81.8 ± 12 | 86.6 ± 7.4
24 | Cc1ccc(NC(=O)c2ccc(CN3CCN(C)CC3)cc2)cc1Nc1nccc(-c2cccnc2)n1 [Imatinib (STI571)] | 87.1 ± 42 | 156 | 86.31 ± 0.75 | 89.4 | 108 ± 5.6 | 98.9 | 89.2 ± 1.7 | 91.7 ± 19 | 104 ± 12
25 | Cc1ccc(Cl)c(Nc2ccccc2C(=O)[O-])c1Cl.[Na+] [Meclofenamate Sodium] | 111 ± 10 | 158 | 100 ± 5.1 | 103 | 122 ± 5 | 121 | 92.1 ± 4.6 | 97.8 ± 9.9 | 144 ± 2.2
26 | Cc1c(-c2ccccc2)oc2c(C(=O)OCCN3CCCCC3)cccc2c1=O.Cl [Flavoxate hydrochloride] | 87 ± 21 | 123 | 115.8 ± 0.74 | 90.9 | 128 ± 27 | 119 | 99.5 ± 2 | 88.5 ± 24 | 107 ± 9.2
27 | COc1ccc2nc(S(=O)Cc3ncc(C)c(OC)c3C)[nH]c2c1 (stereo not given) [Omeprazole] | 127 ± 30 | 149 | 94.2 ± 5.6 | 102 | 94 ± 3.6 | 121 | 138 ± 16 | 99.8 ± 23 | 192 ± 5.1
28 | CC(=O)Oc1cccc2c1C(=O)c1c(OC(C)=O)cc(C(=O)O)cc1C2=O [Diacerein] | 57 ± 39 | 93.9 | 79.1 ± 34 | 77.8 | 109 ± 11 | 146 | 98.6 ± 6.8 | 123 ± 39 | 60.3 ± 16
29 | COc1c2ccoc2cc2oc(=O)ccc12 [5-Methoxypsoralen] | 103 ± 24 | 142 | 93.1 ± 13 | 93.8 | 121 ± 3.1 | 109 | 85.2 ± 13 | 103 ± 3.7 | 93 ± 3.1
30 | Cc1ccc(O)c(C(CCN(C(C)C)C(C)C)c2ccccc2)c1.O=C(O)C(O)C(O)C(=O)O (stereo not given) [Tolterodine tartrate] | 113 ± 38 | 101 | 96.8 ± 7.1 | 93.6 | 97.1 ± 18 | 133 | 60.5 ± 8.9 | 91.5 ± 2.5 | 92.5 ± 1.7
31 | O=C([O-])P(=O)([O-])[O-].[Na+].[Na+].[Na+] [Foscarnet Sodium] | 104 ± 20 | 96.7 | 98.1 ± 3.7 | 89.6 | 95.1 ± 6.7 | 133 | 86.4 ± 3 | 103 ± 11 | 126 ± 2.2
32 | C/C=C/C1=C(C(=O)O)N2C(=O)[C@@H](NC(=O)[C@H](N)c3ccc(O)cc3)[C@@H]2SC1 [Cefprozil] | 97.6 ± 3.2 | 174 | 103 ± 22 | 97 | 85.4 ± 1.5 | 115 | 107 ± 8.6 | 93.4 ± 26 | 115 ± 7.5
33 | CCC1(O)CC2CN(CCc3c([nH]c4ccccc34)C(C(=O)OC)(c3cc4c(cc3OC)N(C)C3C(O)(C(=O)OC)C(OC(C)=O)C5(CC)C=CCN6CCC43C65)C2)C1.O=S(=O)(O)O (stereo not given) [Vinblastine sulfate] | 127 ± 23 | 88.5 | 61 ± 26 | 102 | 40.1 ± 2.1 | 144 | 80.3 ± 1.4 | 76.8 ± 13 | 102 ± 19
34 | CN1CCC(OC(c2ccccc2)c2ccccc2)CC1.Cl [Diphenylpyraline HCl] | 86 ± 3.4 | 99.9 | 97.7 ± 17 | 106 | 97.2 ± 13 | 91.7 | 75.5 ± 12 | 84.7 ± 21 | 107 ± 14
35 | NCC1OC(OC2C(N)CC(N)C(OC3OC(CO)C(O)C(N)C3O)C2O)C(O)C(O)C1O.O=S(=O)(O)O (stereo not given) [Kanamycin Sulfate] | 106 ± 5.6 | 92.9 | 90.5 ± 16 | 96.7 | 120 ± 31 | 86.8 | 81.5 ± 0.83 | 80.1 ± 15 | 95.8 ± 11
